An excerpt weighted towards active compounds, which were near 19% of everything screened.
Shiga inhibitor = inhibitors of Shiga toxin in Vero cells; inhibition, % at 38.7 µM; AID 2315; hit rate 9.2% among 290,000; Vero cells, Shiga toxin protein synthesis inhibition reporter; in the data active = inhibition mostly above about 28%, no sharp cut-off; inactive = mostly below about 43%; also: 0% is about no effect
Cycloheximide cs = counter-screen hit for Shiga toxin inhibitors, cycloheximide; max response, %; cell reporter, cycloheximide protein synthesis inhibition counterscreen; hit rate 12% among 300,000; in the data active = max response mostly above about 13%, no sharp cut-off; inactive = mostly below about 14%; also: read at 38.3 µM for the half of the compounds with a filed dose; 0% is about no effect
Marburg entry inh = inhibitors of Marburg virus binding or cell entry; Potency, µM (top dose mostly 37.8 µM), without a hit: at the highest dose activity change, negative = inhibition, most hits filed as inhibitors; Marburg virus pseudotyped entry inhibition, cell reporter; hit rate 1.8% among 300,000; calls by dose curve; tested in HEK293 cells; also: potency is read from the fitted curve at half-maximal effect; % is scaled to controls: 0 for no effect and ±100 for the full control effect
LASV entry inh = blocks Lassa virus binding to or entry into cells; AID 540256; Potency, µM (series often up to 37.9 µM), without a hit: top-dose activity change, negative = inhibition, most hits filed as inhibitors; Lassa virus pseudotype entry inhibition, cell reporter; hit rate 1.2% among 300,000; calls by dose curve; tested in HEK293 cells; also: potency is read from the fitted curve at half-maximal effect; % is scaled to controls: 0 for no effect and ±100 for the full control effect; nearly all actives have a fitted effect of over 50% in size
Pf growth 48h = inhibits P. falciparum growth in the first generation, 48 h | Potency, µM (highest dose often 28.7 µM), for the others: at the top dose activity change, negative = inhibition, actives largely listed as inhibitors | P. falciparum luciferase growth in erythrocytes, 48 h | hit rate 5.9% among 310,000; also: potency is read from the fitted curve at half-maximal effect; % is scaled to controls: 0 for no effect and ±100 for the full control effect
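A one-generation exposure of luciferase-tagged malaria parasites in RPMI 1640/Albumax erythrocyte culture, 37 C and 5% CO2. Inhibition is inferred from decreased luminescence after adding detection reagent.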
Pf growth 96h = P. falciparum growth inhibition at 96 hours | AID 504834 | Potency, µM (titrated, usually from 28.7 µM), for the others: at the top dose activity change, negative = inhibition, hits mostly inhibitors | hit rate 6.9% among 320,000 | P. falciparum luciferase reporter growth, 96 h; also: potency is read from the fitted curve at half-maximal effect; % is scaled to controls: 0 for no effect and ±100 for the full control effect
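Plates of compound plus infected erythrocytes (2% hematocrit, 0.05% parasitemia final) incubate 96 hours, 37 C, 5% CO2. Detection reagent added; reduced luminescence from the parasites' luciferase reporter flags inhibition.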
Numbers without * were called inactive; ? = inconclusive; nt = not tested or not shown; [ ] = another dose, or the depositor's remark. Unless noted, calls follow the shape of the dose curve; as a rule, active = well fitted inhibition curve with a large enough effect; inconclusive = small, poorly fitted or top-dose-only effect, or another doubt; inactive = no such curve, though single readings can be large or run the other way.

SMILES	Shiga inhibitor	Cycloheximide cs	Marburg entry inh	LASV entry inh	Pf growth 48h	Pf growth 96h
CCCc1ccc(C(=O)NNc2ccccc2F)cc1	77*	20*	nt	nt	66%	47%
C=C1CC2(OC1=O)c1ccccc1CCc1ccccc12	nt	nt	?	20µM*	nt	nt
CC(=O)OCCCN1c2ccccc2Nc2nnc(-c3ccccc3)cc21	68*	36*	0%[46.1 µM]	0%	-2%	361%
COc1cccc(NC(=O)Cn2nnc(C(=O)Nc3cc(Cl)ccc3OC)c2N)c1	15	12	nt	nt	33%	?
Cc1nc(NC(=O)C23CC4CC(CC(C4)C2)C3)sc1Cc1ccc2c(c1)OCO2	67*	25*	29%	-3%	?	1.7µM*
COC(=O)c1ccc(C)c(NC(=O)C2COc3ccccc3O2)c1 (stereo unspecified)	-1	-3	7%	2%	-1%	5%
Cc1nnsc1S(=O)c1ccc(Cl)cc1 (stereo unspecified)	-6	-2	nt	nt	nt	1.7µM*
O=C(c1cccs1)N1CCN=C1SCc1cccnc1	19	12	-9%	0%	6%	66%
Cc1ccc(NC(=O)c2ccc(S(=O)(=O)N3CCC(C)CC3)cc2)cc1	20	-3	?	?	10µM*	nt
CCOC(=O)C1CCCN(C(=O)c2cn(CC)c(=O)c3cc(OC)c(OC)cc23)C1 (stereo unspecified)	-4	-2	4%	5%	-23%	1µM*
COc1ccc(CC(C)NC2CCCCCC2)cc1 (stereo unspecified)	-15	0	?	-25%[46.1 µM]	?	?
N/C(=N\OCc1ccc([N+](=O)[O-])cc1)c1ccccn1	-21	-10	?	?	-22%	354%
Cc1ccc(NC(=O)c2ccc3c(=O)n4c(nc3c2)CCCCC4)cc1F	21	9	?	6%[46.1 µM]	-12%	?
O=C(Cc1cccc2ccccc12)NN1C(=O)/C(=C\c2cccnc2)SC1=S	-7	-3	4%[46.1 µM]	-22%	-9%	-4%
Cc1ccccc1-n1c(-c2ccc([N+](=O)[O-])cc2)nc2ccccc2c1=O	2	-4	-8%[46.1 µM]	-11%	-18%	-8%
COc1cccc(C(=O)Cn2c(=O)n(CC3CCCO3)c(=O)c3ccccc32)c1 (stereo unspecified)	9	1	20%[46.1 µM]	0%	nt	12µM*
COc1ccc(CC2(C)OC(c3ccc(C)c([N+](=O)[O-])c3)=NN2C(C)=O)cc1 (stereo unspecified)	0	1	?	0.79µM*	?	?
CN(C)CCCN(C(=O)CCc1ccccc1)c1nc2ccc(F)cc2s1	-10	-3	-29%	-18%	?	?
CCn1c(SCc2nc(-c3ccccc3)no2)nnc1-c1cccs1	-6	6	-9%	-16%	nt	-27%
CN1CCN(C(=O)c2ccc3c(Cl)c4c(nc3c2)CCCC4)CC1	28	15	nt	nt	-30%	13µM*
Cc1ccc(NC(=O)CCCn2c3ccccc3c(=O)c3cc(C)ccc32)c(Br)c1	nt	nt	nt	2.8µM*	nt	nt
CC(=O)Nc1ccccc1NC(=O)C/C(C)=N/NC(=O)c1ccc([N+](=O)[O-])c(Cl)c1	9	12	?	-1%	7%	15%
COc1ccc2cc3cc(C(=O)NCCN4CCc5ccccc5C4)sc3nc2c1	47*	21*	?	3%	?	2.6µM*
O=C(CSc1nn(-c2ccc(F)cc2)c(=S)s1)N1CCN(C(=O)c2ccco2)CC1	14	-6	-14%	4%	-14%	nt
CCn1cc([N+](=O)[O-])c(C(=O)N2CCCc3ccccc32)n1	-4	1	20%[46.1 µM]	1%[46.1 µM]	3%	33%
SMILES	Shiga inhibitor	Cycloheximide cs	Marburg entry inh	LASV entry inh	Pf growth 48h	Pf growth 96h
O=C(NC1=NCCS1)c1cccc(Br)c1	nt	nt	?	-22%	nt	nt
O=C(NCc1cccs1)c1ccc(CSc2nc3ccncc3n2Cc2cccc(F)c2)cc1	nt	nt	6%[46.1 µM]	-9%[46.1 µM]	nt	nt
O=C1c2sc3nc4ccccc4n3c2C(=O)N1c1ccccc1Cl	116*	21*	-21%	27%	?	nt
CCn1c(O)c(C=Nc2ccc(S(N)(=O)=O)cc2)c(=O)n(CC)c1=S	-11	6	17%	-22%	18%	491%
COc1ccc(/C(N)=N/OC(=O)C2CCCCC2)cc1	136*	43*	nt	nt	186%	200%
O=C(Nc1cccc(S(=O)(=O)N2CCCCC2)c1)c1c2c(nc3ccccc13)CCN(Cc1ccccc1)C2	-11	-1	?	-25%	2.9µM*	2.6µM*
CCOC(=O)c1cn(CC)c2c(ccc3ccccc32)c1=O	42*	35*	0%	10%	51%	-2%
Cc1cc2oc(=O)cc(COC(=O)Cn3cnnn3)c2cc1C(C)C	-2	-6	-16%	-5%	?	?
CCOC(=O)c1ccccc1NC(=S)N1CC(C)CC(C)C1 (stereo unspecified)	-3	-3	16%	0%	2.9µM*	?
Cc1ccc(C)c(NS(=O)(=O)c2ccc3oc(=O)ccc3c2)c1	-10	-3	nt	nt	-15%	93%
COc1ccc(CCNC(=O)c2nn(C)cc2Cl)cc1	76*	27*	10%	?	31%	-30%
Cc1cc(C)c(/C=N/NC(=O)c2nnn(-c3nonc3N)c2CN2CCC(C)CC2)c(C)c1	-11	-2	?	?	?	-54%
COc1cc(/C=C/c2ccc3cccc(O)c3n2)ccc1O	68*	55*	nt	nt	-61%	?
CC(C)c1ccc(-c2nc3ccccc3s2)cc1	-12	-1	?	?	-67%	?
O=C(c1ccc2nc(Cc3ccccc3F)oc2c1)N1CC[C@H](O)C1	39*	30*	1%[46.1 µM]	10%[46.1 µM]	37%	-25%
Cc1ccc(-n2c(SCC(=O)NCC3CCCO3)nnc2-c2ccoc2C)cc1 (stereo unspecified)	-2	-3	-4%[46.1 µM]	13%	nt	nt
CCC(=O)N1CCN(c2nc3ccccc3s2)CC1	36	23*	-12%	6%	nt	66%
O=C(COc1ccc(Br)cc1)N1CCN(C2CCCC2)CC1	13	3	?	11%	15%	?
CCOc1cc(NC(=S)Nc2ccccc2)c(OCC)cc1NC(=O)c1ccccc1	-9	-3	?	-16%	?	8.3µM*
COc1ccc(CC(=O)N/N=C(/C)c2ccco2)cc1	-7	1	0%[46.1 µM]	-10%[46.1 µM]	14%	18%
COc1ccccc1NS(=O)(=O)c1ccc(NC(=O)c2ccccn2)cc1	nt	nt	-3%	-29%	-28%	?
Cc1cc2c(n1-c1ccc(Cl)cc1)CC(C)(C)CC2=O	17	-3	-3%	-31%[14.3 µM]	nt	?
Cc1cc(Cl)nc(SCC(=O)c2ccccc2)n1	81*	45*	nt	nt	-6%	36%
COc1cc(OC)cc(C(=O)N/N=C(\C)CC(=O)Nc2ccccn2)c1	17	2	?	?	-26%	?

Screens from PubChem.
